Measured values: PubChem BioAssay (NCI)
Compounds without any hit were thinned out: in the full panel of roughly 83,000, 20% have a hit.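 A percent growth of 40 corresponds to 60% growth inhibition; 0 means no net growth; -100 means all cells died. Active threshold: below 10.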 A number with no mark means an inactive call. Calls of active or inactive are those of the source.

How the values were obtained:
Experiment in all cases: NCI-60 one-dose screen, 48 h (100 = growth as untreated, 0 = no growth, -100 = all killed)
Conditions in all cases: 10 µM unless noted
HCT-15 colon = system: HCT-15 colon
HT29 colon = system: HT29 colon
SNB-75 CNS = system: SNB-75 CNS
SNB-19 CNS = system: SNB-19 CNS
U251 CNS = system: U251 CNS
PC-3 prostate = system: PC-3 prostate
SK-MEL-5 melanoma = system: SK-MEL-5 melanoma
UACC-62 melanoma = system: UACC-62 melanoma
LOX IMVI melanoma = system: LOX IMVI melanoma
SK-MEL-28 melanoma = system: SK-MEL-28 melanoma
SK-MEL-2 melanoma = system: SK-MEL-2 melanoma
EKVX NSCLC = system: EKVX NSCLC
SN12C renal = system: SN12C renal
UO-31 renal = system: UO-31 renal
TK-10 renal = system: TK-10 renal
ACHN renal = system: ACHN renal
CAKI-1 renal = system: CAKI-1 renal
A498 renal = system: A498 renal
CCRF-CEM leukemia = system: CCRF-CEM leukemia
MOLT-4 leukemia = system: MOLT-4 leukemia

Row | SMILES | growth (HCT-15 colon) | growth (HT29 colon) | growth (SNB-75 CNS) [%] | growth (SNB-19 CNS) | growth (U251 CNS) | growth (PC-3 prostate) | growth (SK-MEL-5 melanoma) | growth (UACC-62 melanoma) | growth (LOX IMVI melanoma) | growth (SK-MEL-28 melanoma) | growth (SK-MEL-2 melanoma) | growth (EKVX NSCLC) | growth (SN12C renal) | growth (UO-31 renal) | growth (TK-10 renal) | growth (ACHN renal) | growth (CAKI-1 renal) | growth (A498 renal) | growth (CCRF-CEM leukemia) | growth (MOLT-4 leukemia)
1 | COC(=O)c1[nH]nc2c1C1(C(=O)N(C)c3ccccc31)C(C#N)=C(N)O2 (stereo not given) | 101% | 104% | 91.5 | 101% | 105% | 91% | 99.4% | 96.1% | 97% | 105% | 105% | 99.3% | 97.9% | 79.7% | 102% | 97.9% | 91.1% | 90.2% | 109% | 112%
2 | O=S(=O)(NCCNc1nccc(-n2cnc3ccccc32)n1)c1ccc(C(F)(F)F)cc1 | 60.7% | 68% | 46.8 | 69.8% | 69.6% | 45.5% | 8.48% (active) | 42.4% | 57.4% | 77.2% | 67.8% | 34.7% | 72.5% | 39.9% | 63.4% | 60.8% | 43.1% | 56.6% | 57.6% | 45.2%
3 | FC(F)(F)c1cc(Nc2cccc(Oc3ccc(NC4=NCCN4)nc3)c2)ccc1Cl | -71.4% (active) | 4.39% (active) | 10.7 | 9.09% (active) | -7.18% (active) | -36.5% (active) | 4.94% (active) | -45.5% (active) | -94.8% (active) | 29.4% | 5.11% (active) | 12.6% | -24.8% (active) | 21.9% | 27.5% | 1.37% (active) | 16.2% | 37.9% | 14.6% | 9.2% (active)
4 | Cc1ccc(C2=NN(C)C(=O)C3(CCCC3)C2)cc1 | 101% | 106% | 93.5 | 105% | 103% | 102% | 101% | 98.5% | 100% | 103% | 110% | 102% | 101% | 95.5% | 97.3% | 110% | 100% | 89.4% | 111% | 102%
5 | COc1ccc([C@H]2c3[nH]c4ccccc4c3C[C@H]3C(=O)N(C4CCN(Cc5c(Cl)cccc5Cl)CC4)CC(=O)N23)c(OC)c1 | 92.4% | 103% | 99.3 | 95.5% | 95.8% | 72.7% | 95.7% | 84.1% | 98.6% | 101% | 103% | 86.2% | 91% | 53.7% | 110% | 86.8% | 73.4% | 128% | 94.6% | 86.2%
6 | c1ccc(C(c2nc3ncncc3[nH]2)N2CSc3nc4ccccc4n3C2)cc1 (stereo not given) | 101% | 107% | 91 | 100% | 107% | 95.6% | 106% | 93.1% | 102% | 104% | 103% | 97.5% | 98.8% | 82.7% | 115% | 94.7% | 89.5% | 102% | 108% | 104%
7 | CCCCNNC(=O)c1ccc(-c2cccc(F)c2F)cc1 | 55.1% | 10.6% | 80.7 | 54.6% | 36% | 45.9% | 5.84% (active) | 8.48% (active) | 21.8% | 25.7% | 26.8% | 45.3% | 56.3% | 3.46% (active) | 13.3% | 22.4% | 30.9% | -6.27% (active) | 27.4% | 27.7%
8 | CCC(CC)N1C(=O)/C(=c2\sc3n(c2=O)NC2C(N=3)N(CC)C(=O)N2CC)c2ccccc21 (stereo not given) | 34.5% | 44.7% | 67.9 | 71.4% | 58.9% | 43.9% | 55.6% | 39.9% | 39.3% | 57% | 101% | 59.6% | 56% | 54.4% | 127% | 50.4% | 50.8% | 52.3% | 55.3% | 59.8%
9 | O=[N+]([O-])c1cc(/C=N/Nc2nc(N/N=C/c3ccc(Cl)c([N+](=O)[O-])c3)nc(N3CCCCC3)n2)ccc1Cl | 49.7% | 7.43% (active) | 136 | 72.6% | 18.5% | 53.4% | 77.8% | 43.1% | 66% | 62.2% | 80.7% | 78% | 72.3% | 47.5% | 93.8% | 35.2% | 72.4% | 108% | 61.3% | 42.3%
10 | COc1cc2c(cc1OC)C(Sc1ccc(F)cc1)c1c(nc(N)c(C#N)c1N)O2 (stereo not given) | -70.7% (active) | 5.15% (active) | 52.9 | -82.5% (active) | -77.5% (active) | -84% (active) | -82.5% (active) | -74.2% (active) | -91.1% (active) | -71.9% (active) | -6.24% (active) | -86.6% (active) | -86.5% (active) | -98.1% (active) | -30.1% (active) | -99.3% (active) | -58.4% (active) | -42.8% (active) | -13.6% (active) | 0.279% (active)
11 | c1cc(-c2nc3ccc4[nH]ncc4c3c3c2CCCC3)[nH]n1 | 34.8% | 63.7% | 60.3 | 64.6% | 65.7% | 57.1% | 76.9% | 50.7% | 58.4% | 94.1% | 29.1% | 60.8% | 75% | 50.7% | 36% | 32.6% | 27.6% | 16.2% | 46.7% | 67.8%
12 | CC1(C)CC[C@]2(C(=O)O)CC[C@]3(C)C(=CC[C@@H]4[C@@]5(C)CC/C(=N\OCCC#N)C(C)(C)[C@@H]5CC[C@]43C)[C@@H]2C1 | 106% | 109% | 53.4 | 104% | 107% | 99.2% | 98.4% | 92.6% | 91.8% | 106% | 93.5% | 70.7% | 86.7% | 61.1% | 51.3% | 100% | 59.7% | 51.3% | 90.1% | 101%
13 | Nc1ncc(-c2ccc(NS(=O)(=O)c3ccc(Cl)c(Cl)c3)cc2)[nH]1 | 94.6% | 107% | 90.9 | 87.7% | 92.3% | 76.5% | 97.2% | 78.2% | 89.5% | 99.3% | 105% | 86.7% | 90.9% | 76.3% | 80% | 95.7% | 71.6% | 85.1% | 55.2% | 73.9%
14 | CC(=O)N(C)C1CCc2c(sc(NC(=O)c3ccc(C(C)(C)C)cc3)c2C(N)=O)C1 (stereo not given) | 57.1% | 77.7% | 39.2 | 74.7% | 51.8% | 45.9% | 91.7% | 85.7% | 29.5% | 80% | 103% | 75.5% | 71.1% | 89% | 106% | 97.7% | 64.8% | 80% | 69.3% | 75.2%
15 | COc1ccc(N2C(=O)c3cc(Cl)ccc3NC2SCc2ccccc2)cc1 (stereo not given) | 82% | 84.1% | 94.9 | 95.7% | 99.4% | 84.8% | 102% | 70.3% | 94.8% | 99.2% | 98.9% | 91.6% | 91.5% | 63.8% | 96.2% | 101% | 81.8% | 84.7% | 92.2% | 84.5%
